This is an account of results in ChEMBL document CHEMBL3988442, “University of Dundee, Small-Polar-MMV Screening Library” (2021).

About 50 (0.07%) of roughly 69,000 compounds showed an effect of 50% or more. What follows is part of a selection rich in strong results, with near analogues and random picks from the rest.

Lysine--tRNA ligase (Plasmodium falciparum (isolate 3D7)), sequence (Q8IDJ8 1-583): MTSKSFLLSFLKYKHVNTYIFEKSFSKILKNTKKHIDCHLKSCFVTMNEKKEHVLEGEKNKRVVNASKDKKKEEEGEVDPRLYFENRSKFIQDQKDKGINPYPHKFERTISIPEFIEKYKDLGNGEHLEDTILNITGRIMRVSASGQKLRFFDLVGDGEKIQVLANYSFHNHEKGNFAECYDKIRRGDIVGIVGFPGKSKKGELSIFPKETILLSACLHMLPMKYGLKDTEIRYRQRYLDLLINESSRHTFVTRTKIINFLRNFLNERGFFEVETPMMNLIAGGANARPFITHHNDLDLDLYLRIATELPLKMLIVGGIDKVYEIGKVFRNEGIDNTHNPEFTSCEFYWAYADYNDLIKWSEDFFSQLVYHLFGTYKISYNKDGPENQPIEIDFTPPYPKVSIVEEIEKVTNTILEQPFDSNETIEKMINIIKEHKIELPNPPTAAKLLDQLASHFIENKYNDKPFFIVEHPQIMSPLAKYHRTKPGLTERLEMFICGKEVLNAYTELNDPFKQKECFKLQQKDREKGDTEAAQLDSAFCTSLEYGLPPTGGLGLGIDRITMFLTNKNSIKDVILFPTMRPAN

The test concerns the target Lysine--tRNA ligase (Plasmodium falciparum (isolate 3D7)) (UniProt Q8IDJ8). Briefly: Pf-KRS-1 (Lysyl-RNA Synthetase-1, KRS-1, cytosolic KRS) from Plasmodium falciparum. Inhibitor assay, 384 well plate, luminescence read. Format: functional. Also on record: scale not given: in the data most compounds retested in dose-response had high values. The conditions noted are these: 30 µM.
In the case of `Cn1cc(C(C)(O)CNc2ccc(Cl)c(C#N)n2)cn1` (stereo unspecified), the Percent Effect stood at 18.4%.

In the case of `O=c1[nH]c2c(c(=O)n1C1CCCCC1)CCC2Nc1ccccn1` (stereo unspecified), the Percent Effect stood at 28.1%.

With `Nc1nc2c(s1)C(c1c(F)cccc1Cl)CC(=O)N2` (stereo unspecified), the Percent Effect came to 41.6%.

With `CN(Cc1ccsc1)C(=O)Nc1ccc(=O)n(C)c1`, the Percent Effect was 28.4%.

Regarding `c1cnnc(N[C@@H]2CC[C@@H]3CN(Cc4c[nH]c5ccccc45)C[C@@H]32)c1`, the Percent Effect was found to be 0.669%.

For the compound `COc1cccc(C2CC(=O)Nc3nc(N4CCOCC4)sc32)c1OC` (stereo unspecified), the Percent Effect came to 77.8%.

With `O=C(NCc1ccoc1)Nc1ccc(CN2CCOC2=O)cc1`, the Percent Effect amounted to 2.38%.

For `CCCN(C(=O)c1ccncc1)c1nc2c(s1)CCc1c-2cnn1C`, the Percent Effect amounted to 16.2%.

As to `CCC(=O)N1CCN(C(=O)c2ccc(COC)o2)[C@H]2CS(=O)(=O)C[C@H]21`, the Percent Effect was 1.62%.

`COc1cccc(CNc2nc(N3CCOCC3)ns2)c1OC`: the Percent Effect stood at -2.52%.

`Cc1noc([C@]23COC[C@H]2CN(C(C)C)C3)n1`: the Percent Effect turned out to be 2.71%.

Turning to `Cc1ccc(-c2ccc(C3CNCCO3)nc2)cc1` (stereo unspecified), the Percent Effect was found to be 5.24%.

With `CNc1nc2c(s1)C(c1ccccc1F)CC(=O)N2` (stereo unspecified), the Percent Effect is 79.2%.

Turning to `O=c1c(CN2CCCCC2)coc2ccc(Cl)cc12`, the Percent Effect stood at 62.1%.

Turning to `CCC1CCC(CNC(=O)c2c[nH]c(=O)c(Cl)c2)CC1` (stereo unspecified), the Percent Effect amounted to 67.6%.

In the case of `Cn1cc(NC(=O)CCc2ccsc2)ccc1=O`, the Percent Effect stood at 7.87%.

Consider `Cn1cc(NC(=O)N2CCC(c3ccccc3)CC2)ccc1=O`, for which the Percent Effect was determined as 45.4%.

As for `COc1cccc(CN2C[C@@H]3COC[C@]3(CNC(=O)C3CC3)C2)c1`, the Percent Effect is 4.5%.

As for `CCCn1cc(NC(=O)c2ccc(N(C)CC)cc2)ccc1=O`, the Percent Effect is 6.21%.

Take `CCCN(C(=O)COC)c1nc2c(s1)CCc1c-2cnn1C`: the Percent Effect is 74.8%.

For `Fc1cccc(CCN(c2ccc3nnnn3n2)C2CC2)c1`, the Percent Effect turned out to be 5.52%.

Regarding `O=C(NC1CCCC1)[C@H]1CC[C@@H]2[C@@H](CCN2c2ncc(F)cn2)O1`, the Percent Effect amounted to -0.28%.

Consider `CO[C@H]1CN(CC2CCOCC2)[C@@H]2CCCO[C@H]12`, for which the Percent Effect worked out at 3.3%.

For the compound `COc1ccc(OC)c(C2CCN(CC(C)(C)N3CCOCC3)C2)c1` (stereo unspecified), the Percent Effect was determined as 1.11%.

With `CS(=O)(=O)N1C[C@@H]2COC[C@@H](CC(=O)N3CCCCO3)[C@@H]2C1`, the Percent Effect is -2.78%.

As for `O=C(c1ccco1)N1CC[C@@H]2O[C@H](COCC3CCOCC3)CC[C@@H]21`, the Percent Effect amounted to 0.363%.

For `CN1C[C@@H]2CC[C@H](CC1=O)N2C(=O)c1ccc(-c2ccccc2)[nH]c1=O`, the Percent Effect is 16.3%.

Turning to `COc1cccc(C2CC(=O)Nc3nc(N4CCCCC4)sc32)c1OC` (stereo unspecified), the Percent Effect came out at 84.4%.

As for `COc1ccc(CN2C[C@@H]3COC[C@@H](CC(=O)N4CCCC4)[C@@H]3C2)cc1`, the Percent Effect was determined as 4.49%.

Regarding `Cc1nccc([C@H]2C[C@@H]3CCN(S(C)(=O)=O)C[C@H]3O2)n1`, the Percent Effect amounted to -0.787%.

`c1cnc(N2CC[C@@H]3CN(Cc4ccncc4)CCO[C@@H]3C2)nc1`: the Percent Effect was determined as 4.97%.
